Key:
Experiment in all cases: DAPPL (digital affinity profiling via proximity ligation, sequencing); 10 mM Tris-HCl pH 7.5, 50 mM NaCl, 1 mM DTT, 4% glycerol, room temperature, 30 min; GST-TFs on glutathione beads, 16-mer random dsDNA library, 0.1% formaldehyde crosslink after washing; high values mean tight binding
Conditions in all cases: protein: recombinant; tags: N-terminal GST; dsDNA, one strand shown
FLI1 = target: T1, FLI1 (Homo sapiens, UniProt Q01543 1-452)
T1 sequence: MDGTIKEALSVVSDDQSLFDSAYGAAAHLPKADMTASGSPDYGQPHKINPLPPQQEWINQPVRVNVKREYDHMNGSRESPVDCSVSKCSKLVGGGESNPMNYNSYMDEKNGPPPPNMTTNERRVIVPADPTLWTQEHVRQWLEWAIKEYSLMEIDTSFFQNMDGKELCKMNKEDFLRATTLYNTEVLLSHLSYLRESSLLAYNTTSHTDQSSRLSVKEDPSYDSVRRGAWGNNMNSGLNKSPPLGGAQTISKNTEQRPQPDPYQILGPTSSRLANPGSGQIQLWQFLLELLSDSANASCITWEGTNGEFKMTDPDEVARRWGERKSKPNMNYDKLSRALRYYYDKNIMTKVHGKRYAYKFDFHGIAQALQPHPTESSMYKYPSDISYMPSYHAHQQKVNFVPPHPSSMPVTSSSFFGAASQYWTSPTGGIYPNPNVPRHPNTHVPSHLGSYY
Summary of the method: (§1)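 Human transcription factors fused to GST were expressed in yeast, captured on glutathione beads, given DNA barcodes and pooled with a GST-only negative control. Pools were incubated with 200 nmole of a 16-mer random double-stranded DNA library in Tris/NaCl/DTT/glycerol buffer at room temperature for 30 min. They were then washed, crosslinked with 0.1% formaldehyde, proximity-ligated (BsaI/T4 ligase, 1 h, 37 °C), PCR-amplified and sequenced on an Illumina NextSeq500. Binding signal is each 6-mer's read frequency for a factor divided by its frequency for the GST control.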

ELK1 = target: T2, ELK1 (Homo sapiens, UniProt P19419 1-428)
T2 sequence: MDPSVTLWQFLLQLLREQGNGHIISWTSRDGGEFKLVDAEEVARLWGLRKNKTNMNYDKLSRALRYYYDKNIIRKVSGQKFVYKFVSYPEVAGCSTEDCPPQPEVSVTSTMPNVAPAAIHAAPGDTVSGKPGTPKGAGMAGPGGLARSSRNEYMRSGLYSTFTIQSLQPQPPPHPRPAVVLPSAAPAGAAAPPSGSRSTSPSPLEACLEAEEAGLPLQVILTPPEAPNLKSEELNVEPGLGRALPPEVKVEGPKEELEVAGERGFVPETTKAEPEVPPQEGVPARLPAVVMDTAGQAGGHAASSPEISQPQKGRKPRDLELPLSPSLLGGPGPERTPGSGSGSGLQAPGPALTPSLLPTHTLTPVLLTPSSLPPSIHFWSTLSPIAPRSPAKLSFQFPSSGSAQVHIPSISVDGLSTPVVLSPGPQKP
Summary of the method: as §1

GABPA = target: T3, GABPA (Homo sapiens, UniProt Q06546 1-454)
T3 sequence: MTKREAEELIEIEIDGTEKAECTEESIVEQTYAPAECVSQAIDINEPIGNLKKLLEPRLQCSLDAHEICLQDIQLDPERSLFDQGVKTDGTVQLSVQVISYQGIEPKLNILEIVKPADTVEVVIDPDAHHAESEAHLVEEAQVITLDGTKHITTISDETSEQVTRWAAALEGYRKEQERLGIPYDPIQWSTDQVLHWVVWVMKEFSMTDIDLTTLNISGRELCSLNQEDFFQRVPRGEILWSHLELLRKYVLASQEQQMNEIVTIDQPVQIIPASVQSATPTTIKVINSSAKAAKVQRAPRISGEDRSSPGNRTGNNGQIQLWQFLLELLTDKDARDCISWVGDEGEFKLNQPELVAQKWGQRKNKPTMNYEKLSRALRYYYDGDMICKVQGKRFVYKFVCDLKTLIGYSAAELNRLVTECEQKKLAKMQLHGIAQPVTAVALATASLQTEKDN
Summary of the method: as §1

ERG = target: T4, ERG (Homo sapiens, UniProt P11308 1-479)
T4 sequence: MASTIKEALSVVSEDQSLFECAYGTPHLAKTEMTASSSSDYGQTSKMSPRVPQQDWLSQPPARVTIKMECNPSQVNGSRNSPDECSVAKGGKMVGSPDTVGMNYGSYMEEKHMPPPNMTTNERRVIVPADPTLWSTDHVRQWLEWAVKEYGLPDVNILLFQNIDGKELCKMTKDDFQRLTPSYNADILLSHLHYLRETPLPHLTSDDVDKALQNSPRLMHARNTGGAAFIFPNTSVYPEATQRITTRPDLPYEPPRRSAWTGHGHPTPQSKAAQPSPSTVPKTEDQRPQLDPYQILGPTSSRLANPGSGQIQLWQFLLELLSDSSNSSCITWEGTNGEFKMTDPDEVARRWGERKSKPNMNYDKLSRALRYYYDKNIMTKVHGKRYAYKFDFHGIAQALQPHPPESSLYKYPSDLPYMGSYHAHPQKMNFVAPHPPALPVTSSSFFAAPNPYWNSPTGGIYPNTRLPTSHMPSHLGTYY
Summary of the method: as §1

ELF1 = ELF1 (Homo sapiens, UniProt P32519 1-619)
Sequence of ELF1 (P32519 whole entry): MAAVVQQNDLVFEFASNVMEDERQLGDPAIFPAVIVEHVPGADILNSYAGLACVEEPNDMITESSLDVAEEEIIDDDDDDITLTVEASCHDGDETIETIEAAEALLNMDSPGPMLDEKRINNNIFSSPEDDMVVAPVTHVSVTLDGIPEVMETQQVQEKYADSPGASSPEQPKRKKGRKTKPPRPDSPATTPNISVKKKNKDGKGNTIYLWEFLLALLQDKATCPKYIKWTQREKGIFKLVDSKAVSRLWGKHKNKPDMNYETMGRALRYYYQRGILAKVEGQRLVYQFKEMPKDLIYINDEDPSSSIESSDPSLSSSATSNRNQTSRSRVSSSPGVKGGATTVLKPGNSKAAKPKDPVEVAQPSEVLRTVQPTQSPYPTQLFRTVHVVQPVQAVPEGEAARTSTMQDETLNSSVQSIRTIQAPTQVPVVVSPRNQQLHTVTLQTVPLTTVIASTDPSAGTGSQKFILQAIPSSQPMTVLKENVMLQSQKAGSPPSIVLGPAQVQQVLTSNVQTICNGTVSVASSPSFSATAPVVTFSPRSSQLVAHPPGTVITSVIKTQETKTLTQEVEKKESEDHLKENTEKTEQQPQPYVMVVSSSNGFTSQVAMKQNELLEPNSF
Summary of the method: as §1

EHF = target: T5, EHF (Homo sapiens, UniProt Q9NZC4 1-300)
T5 sequence: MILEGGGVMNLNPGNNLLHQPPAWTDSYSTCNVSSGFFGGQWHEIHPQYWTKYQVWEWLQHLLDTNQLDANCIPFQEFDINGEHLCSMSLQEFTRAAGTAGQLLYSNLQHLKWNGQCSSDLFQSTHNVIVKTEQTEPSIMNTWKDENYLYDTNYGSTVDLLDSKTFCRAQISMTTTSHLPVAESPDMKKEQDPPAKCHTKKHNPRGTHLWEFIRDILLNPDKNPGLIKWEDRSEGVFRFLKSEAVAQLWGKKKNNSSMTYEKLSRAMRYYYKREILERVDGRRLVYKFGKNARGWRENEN
Summary of the method: as §1

SPI1 = SPI1 (Homo sapiens, UniProt P17947 1-270)
Summary of the method: as §1

SPIB = SPIB (Homo sapiens, UniProt Q01892 1-262)
Sequence of SPIB (Q01892 whole entry): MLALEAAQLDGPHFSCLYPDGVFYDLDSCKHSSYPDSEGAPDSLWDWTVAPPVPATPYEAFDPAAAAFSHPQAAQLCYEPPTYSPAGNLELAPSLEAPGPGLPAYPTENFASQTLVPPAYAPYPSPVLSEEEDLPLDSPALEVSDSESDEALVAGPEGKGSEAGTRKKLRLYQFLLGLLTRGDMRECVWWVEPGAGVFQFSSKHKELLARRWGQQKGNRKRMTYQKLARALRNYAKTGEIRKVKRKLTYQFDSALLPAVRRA
Summary of the method: as §1

ELK3 = target: T6, ELK3 (Homo sapiens, UniProt P41970 1-407)
T6 sequence: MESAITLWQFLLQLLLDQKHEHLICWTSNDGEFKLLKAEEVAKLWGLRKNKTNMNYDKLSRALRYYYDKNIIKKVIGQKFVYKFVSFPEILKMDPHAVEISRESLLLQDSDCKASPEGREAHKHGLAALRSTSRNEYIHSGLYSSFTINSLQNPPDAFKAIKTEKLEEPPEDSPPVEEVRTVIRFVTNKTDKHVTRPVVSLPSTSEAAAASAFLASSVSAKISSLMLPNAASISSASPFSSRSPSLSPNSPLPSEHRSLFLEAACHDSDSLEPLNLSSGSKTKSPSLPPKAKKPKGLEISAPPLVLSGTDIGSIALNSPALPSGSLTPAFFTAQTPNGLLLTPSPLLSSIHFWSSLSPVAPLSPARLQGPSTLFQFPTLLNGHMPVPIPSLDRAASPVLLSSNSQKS
Summary of the method: as §1

Sequence	binding signal (FLI1)	binding signal (ELK1)	binding signal (GABPA)	binding signal (ERG)	binding signal (ELF1)	binding signal (EHF)	binding signal (SPI1)	binding signal (SPIB)	binding signal (ELK3)
GCTCGT	1.19 fold enrichment (6-mer frequency, TF over GST control)	1.16 fold enrichment (6-mer frequency, TF over GST control)	1.26 fold enrichment (6-mer frequency, TF over GST control)	1.12 fold enrichment (6-mer frequency, TF over GST control)	1.15 fold enrichment (6-mer frequency, TF over GST control)	1.14 fold enrichment (6-mer frequency, TF over GST control)	1.12 fold enrichment (6-mer frequency, TF over GST control)	1.16 fold enrichment (6-mer frequency, TF over GST control)	
TGTTGA	1.15 fold enrichment (6-mer frequency, TF over GST control)	1.08 fold enrichment (6-mer frequency, TF over GST control)	1.16 fold enrichment (6-mer frequency, TF over GST control)	1.08 fold enrichment (6-mer frequency, TF over GST control)	1.16 fold enrichment (6-mer frequency, TF over GST control)	1.07 fold enrichment (6-mer frequency, TF over GST control)	1.11 fold enrichment (6-mer frequency, TF over GST control)	1.09 fold enrichment (6-mer frequency, TF over GST control)	
GGTATA	1.04 fold enrichment (6-mer frequency, TF over GST control)	1.16 fold enrichment (6-mer frequency, TF over GST control)	1.02 fold enrichment (6-mer frequency, TF over GST control)	1.05 fold enrichment (6-mer frequency, TF over GST control)	1.09 fold enrichment (6-mer frequency, TF over GST control)	1.11 fold enrichment (6-mer frequency, TF over GST control)	1.07 fold enrichment (6-mer frequency, TF over GST control)	1.06 fold enrichment (6-mer frequency, TF over GST control)	
TAGTCT	1.09 fold enrichment (6-mer frequency, TF over GST control)	1.07 fold enrichment (6-mer frequency, TF over GST control)	1.21 fold enrichment (6-mer frequency, TF over GST control)	1.08 fold enrichment (6-mer frequency, TF over GST control)	1.07 fold enrichment (6-mer frequency, TF over GST control)	1.05 fold enrichment (6-mer frequency, TF over GST control)	1.07 fold enrichment (6-mer frequency, TF over GST control)		
AGGCTC	1.04 fold enrichment (6-mer frequency, TF over GST control)	1.03 fold enrichment (6-mer frequency, TF over GST control)	1.12 fold enrichment (6-mer frequency, TF over GST control)	1.06 fold enrichment (6-mer frequency, TF over GST control)	1.12 fold enrichment (6-mer frequency, TF over GST control)	1.08 fold enrichment (6-mer frequency, TF over GST control)	1.02 fold enrichment (6-mer frequency, TF over GST control)	1.03 fold enrichment (6-mer frequency, TF over GST control)	
CAACGC	1.04 fold enrichment (6-mer frequency, TF over GST control)	1.11 fold enrichment (6-mer frequency, TF over GST control)	1.12 fold enrichment (6-mer frequency, TF over GST control)	1.04 fold enrichment (6-mer frequency, TF over GST control)	1.11 fold enrichment (6-mer frequency, TF over GST control)	1.01 fold enrichment (6-mer frequency, TF over GST control)	1.1 fold enrichment (6-mer frequency, TF over GST control)		
TCAATT	1.09 fold enrichment (6-mer frequency, TF over GST control)	1.06 fold enrichment (6-mer frequency, TF over GST control)	1.19 fold enrichment (6-mer frequency, TF over GST control)	1.16 fold enrichment (6-mer frequency, TF over GST control)	1.16 fold enrichment (6-mer frequency, TF over GST control)	1.12 fold enrichment (6-mer frequency, TF over GST control)	1.18 fold enrichment (6-mer frequency, TF over GST control)	1.29 fold enrichment (6-mer frequency, TF over GST control)	
ATCTTT	1.26 fold enrichment (6-mer frequency, TF over GST control)	1.24 fold enrichment (6-mer frequency, TF over GST control)	1.22 fold enrichment (6-mer frequency, TF over GST control)	1.21 fold enrichment (6-mer frequency, TF over GST control)	1.19 fold enrichment (6-mer frequency, TF over GST control)	1.27 fold enrichment (6-mer frequency, TF over GST control)	1.21 fold enrichment (6-mer frequency, TF over GST control)	1.23 fold enrichment (6-mer frequency, TF over GST control)	1.22 fold enrichment (6-mer frequency, TF over GST control)
